# Assay results taken from PubChem BioAssay (EPA / NIEHS).
# Several values for one entry are separate records, joined by “and”; a condition that tells them apart may be missing. Equal values may be shown once. Results filed as inconclusive are left out. Some compounds were tested as several samples or in several runs, with calls that do not always agree. Activity calls are given as the source filed them. The calls were made as follows, unless noted: active = hit-call score of the fitted dose curve at least 0.9, where 1 is the maximum; inactive = score below 0.9.
# Columns and labels:
# [1] = read-out: Monocyte Chemoattractant Protein-1 (MCP1), CCL2 (gene 6347); test: BSK_LPS_MCP1: BioMAP Diversity Plus: LPS Assay for Monocyte Chemoattractant Protein-1 (MCP1) Biomarker Activity (AID 2283081); settings: primary human HUVEC with PBMC; actives raise or lower the signal;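 as to AC50: secreted MCP-1 protein quantified by ELISA in culture supernatant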
# Method in brief: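 Values derive from bidirectional fitting against DMSO of ELISA-measured MCP-1 in a human primary endothelial and mononuclear cell co-culture, 24 h after chemical addition under LPS activation.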
# [2] = BSK_LPS_PGE2: BioMAP Diversity Plus: LPS Assay for Prostaglandin E2 (PGE2) Biomarker Activity (AID 2283082); settings: primary human HUVEC with PBMC; actives raise or lower the signal;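 as to AC50: secreted prostaglandin E2 measured by ELISA in LPS-stimulated co-culture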
# Method in brief: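 Endpoint derived from bidirectional curve fitting versus DMSO of ELISA-measured PGE2 in LPS-stimulated human primary vascular co-culture (HUVEC with PBMC) harvested at 24 h.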
# [3] = read-out: Macrophage colony-stimulating factor (MCSF), CSF1 (gene 1435); test: BSK_LPS_MCSF: BioMAP Diversity Plus: LPS Assay for Macrophage colony-stimulating factor (MCSF) Biomarker Activity (AID 2283083); settings: primary human HUVEC with PBMC; actives raise or lower the signal
# Method in brief: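 Bidirectional fit versus DMSO of ELISA-measured M-CSF in co-cultured human umbilical vein endothelial cells and PBMC, sampled 24 h after dosing.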
# [4] = read-out: Tissue Factor, F3 (gene 2152); test: BSK_LPS_TissueFactor: BioMAP Diversity Plus: LPS Assay for Tissue Factor Biomarker Activity (AID 2283084); settings: primary human HUVEC with PBMC; actives raise or lower the signal
# Method in brief: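 Read-out: CD142 ELISA, 24 h. System: LPS-driven human endothelial/PBMC co-culture. Analysis: up- or down-signal fitted against DMSO.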
# [5] = read-out: Tumor necrosis factor (Homo sapiens) (UniProt P01375); test: BSK_LPS_TNFa: BioMAP Diversity Plus: LPS Assay for Tumour Necrosis Factor alpha (TNFa) Biomarker Activity (AID 2283085); settings: primary human HUVEC with PBMC; actives raise or lower the signal
# Method in brief: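 Primary human vascular co-culture of HUVEC and PBMC; TNFa ELISA 24 h after treatment, analysed as increase or decrease relative to DMSO control.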
# [6] = read-out: Vascular cell adhesion molecule 1 (VCAM1), VCAM1 (gene 7412); test: BSK_LPS_VCAM1: BioMAP Diversity Plus: LPS Assay for Vascular cell adhesion molecule 1 (VCAM1) Biomarker Activity (AID 2283086); settings: primary human HUVEC with PBMC; actives raise or lower the signal
# Method in brief: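 Primary human vascular co-culture (umbilical vein endothelium plus PBMC) stimulated with LPS received chemical; 24 h later VCAM-1 was read by ELISA. Overt cytotoxicity was assessed by sulforhodamine B staining of parallel cultures at the same time point.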
# CD40, CD40 (gene 958) = test: BSK_SAg_CD40: BioMAP Diversity Plus: SAg Assay for CD40 Biomarker Activity (AID 2283088); settings: primary human HUVEC with PBMC; actives raise or lower the signal
# Method in brief: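 Endpoint derived by fitting increases or decreases versus DMSO controls. CD40 is detected by fluorescence ELISA in a human vascular co-culture of endothelium and PBMC at 24 h.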
# CD69, CD69 (gene 969) = test: BSK_SAg_CD69: BioMAP Diversity Plus: SAg Assay for CD69 Biomarker Activity (AID 2283089); settings: primary human HUVEC with PBMC; actives raise or lower the signal;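 as to AC50: cell surface CD69 protein quantified by ELISA with fluorescence detection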
# Method in brief: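 Values derive from bidirectional fitting relative to DMSO vehicle. Cells: umbilical vein endothelium plus peripheral blood mononuclear cells, treated 24 h before fluorescent ELISA for CD69.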
# [7] = read-out: Monocyte Chemoattractant Protein-1 (MCP1), CCL2 (gene 6347); test: BSK_SAg_MCP1: BioMAP Diversity Plus: SAg Assay for Monocyte Chemoattractant Protein-1 (MCP1) Biomarker Activity (AID 2283090); settings: primary human HUVEC with PBMC; actives raise or lower the signal
# Method in brief: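 MCP-1 levels in the endothelial–PBMC SAg co-culture were quantified by ELISA at 24 h post-dosing; both increases and decreases versus DMSO scored. Cytotoxicity monitored by SRB total protein in parallel cultures.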
# [8] = read-out: E-selectin (Homo sapiens) (UniProt P16581); test: BSK_SAg_Eselectin: BioMAP Diversity Plus: SAg Assay for Eselectin Biomarker Activity (AID 2283091); settings: primary human HUVEC with PBMC; actives raise or lower the signal
# Method in brief: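 Endpoint values derive from bidirectional fitting relative to DMSO, using ELISA-measured E-selectin in a human vascular co-culture (umbilical vein endothelium plus PBMC) sampled 24 h after dosing.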
# [9] = read-out: Monokine induced gamma interferon (MIG), CXCL9 (gene 4283); test: BSK_SAg_MIG: BioMAP Diversity Plus: SAg Assay for Monokine induced gamma interferon (MIG) Biomarker Activity (AID 2283092); settings: primary human HUVEC with PBMC; actives raise or lower the signal
# Method in brief: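 Values reflect bidirectional fitting of ELISA-measured MIG against DMSO vehicle, taken 24 h after dosing of a co-culture of human umbilical vein endothelial cells and peripheral blood mononuclear cells.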
# [10] = read-out: Interleukin-8 (IL8), CXCL8 (gene 3576); test: BSK_SAg_IL8: BioMAP Diversity Plus: SAg Assay for Interleukin-8 (IL8) Biomarker Activity (AID 2283094); settings: primary human HUVEC with PBMC; actives raise or lower the signal
# Method in brief: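 In this co-culture of human umbilical vein endothelium with peripheral blood mononuclear cells, IL-8 is assayed by ELISA at 24 h. DMSO serves as baseline for bidirectional curve fitting.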
# [11] = BSK_SAg_Proliferation: Cell Proliferation Assessment in the BioMAP Diversity Plus: SAg Assay (AID 2283095); settings: primary human HUVEC with PBMC;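 also: relative cell number as total protein by SRB absorbance in sub-confluent culture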
# Method in brief: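 Readout is SRB-stained protein (560 nm) in a primary human HUVEC and PBMC co-culture; sub-confluent cultures are read at 96 h. Activity is fitted bidirectionally using DMSO as baseline.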
# [12] = BSK_SAg_SRB: Viability Assessment in the BioMAP Diversity Plus: SAg Assay (AID 2283096); settings: primary human HUVEC with PBMC;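 also: cells read one day after compound addition; hits may be either gain or loss of signal compared with DMSO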
# Method in brief: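 Endothelial/PBMC primary human co-culture; compound 24 h; fix 10% TCA, stain 0.1% SRB, A560; protein content as cytotoxicity proxy; bidirectional curve fit, DMSO = baseline.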
# [13] = BSK_SAg_PBMCCytotoxicity: PBMC Cytotoxicity Assessment in the BioMAP Diversity Plus: SAg Assay (AID 2283093); settings: primary human HUVEC with PBMC;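 also: PBMC viability measured as Alamar Blue reduction fluorescence at 546/580 nm; fitted both ways against DMSO so a hit may be loss or gain of signal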;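 as to AC50: PBMC superantigen activated with SEB plus TSST-1 one hour after compound addition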
# Method in brief: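 Human umbilical vein endothelial cells co-cultured with PBMC; PBMC (75,000/well) pre-treated with compound 1 h, then activated with SEB and TSST-1 (20 ng/mL final each) for 90 h. Alamar Blue added 6 h, fluorescence 546/580 nm; bidirectional fit versus DMSO.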
# CD38, CD38 (gene 952) = test: BSK_SAg_CD38: BioMAP Diversity Plus: SAg Assay for CD38 Biomarker Activity (AID 2283087); settings: primary human HUVEC with PBMC; actives raise or lower the signal
# Method in brief: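 Fluorescence ELISA of cell-surface CD38 served as the read-out, with either increase or decrease fitted against DMSO controls. Cells were a human umbilical vein endothelium plus PBMC co-culture under SEB/TSST-1 stimulation, measured 24 h after dosing.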
# [14] = target: human CYP1A1, CYP1A1 (gene 1543) (UniProt P04798); test: NVS_ADME_hCYP1A1: NovaScreen (NVS) CYP450-related Enzyme Activity (ADME) Assay for human CYP1A1 (AID 2283100; active = hit-call score of the fitted dose curve at least 0.9, where 1 is the maximum)
# human CYP1A1, CYP1A1 (gene 1543), sequence (P04798 whole entry, looked up): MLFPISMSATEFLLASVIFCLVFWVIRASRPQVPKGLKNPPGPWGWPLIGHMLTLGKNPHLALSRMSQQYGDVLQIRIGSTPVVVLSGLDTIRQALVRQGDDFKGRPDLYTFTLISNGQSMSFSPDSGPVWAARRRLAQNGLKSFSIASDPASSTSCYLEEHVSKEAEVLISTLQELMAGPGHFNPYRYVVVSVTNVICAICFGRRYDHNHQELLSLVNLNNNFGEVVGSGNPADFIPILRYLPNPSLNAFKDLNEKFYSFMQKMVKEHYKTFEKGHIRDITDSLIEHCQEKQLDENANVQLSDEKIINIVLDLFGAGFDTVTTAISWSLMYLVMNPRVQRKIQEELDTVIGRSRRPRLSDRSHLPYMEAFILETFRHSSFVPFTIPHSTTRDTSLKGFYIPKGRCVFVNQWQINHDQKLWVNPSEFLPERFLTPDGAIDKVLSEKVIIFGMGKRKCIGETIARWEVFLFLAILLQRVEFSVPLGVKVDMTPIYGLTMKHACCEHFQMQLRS
# Method in brief: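 Inhibition of recombinant CYP1A1 turnover was assessed fluorometrically in a biochemical format 1 h after compound exposure. Testing began at 10 uM in duplicate and progressed to concentration series reaching 20 uM, with on-plate positive and negative controls.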
# [15] = target: human CYP2B6, CYP2B6 (gene 1555) (UniProt P20813); test: NVS_ADME_hCYP2B6: NovaScreen (NVS) CYP450-related Enzyme Activity (ADME) Assay for human CYP2B6 (AID 2283101; active = hit-call score of the fitted dose curve at least 0.9, where 1 is the maximum)
# human CYP2B6, CYP2B6 (gene 1555), sequence (P20813 whole entry, looked up): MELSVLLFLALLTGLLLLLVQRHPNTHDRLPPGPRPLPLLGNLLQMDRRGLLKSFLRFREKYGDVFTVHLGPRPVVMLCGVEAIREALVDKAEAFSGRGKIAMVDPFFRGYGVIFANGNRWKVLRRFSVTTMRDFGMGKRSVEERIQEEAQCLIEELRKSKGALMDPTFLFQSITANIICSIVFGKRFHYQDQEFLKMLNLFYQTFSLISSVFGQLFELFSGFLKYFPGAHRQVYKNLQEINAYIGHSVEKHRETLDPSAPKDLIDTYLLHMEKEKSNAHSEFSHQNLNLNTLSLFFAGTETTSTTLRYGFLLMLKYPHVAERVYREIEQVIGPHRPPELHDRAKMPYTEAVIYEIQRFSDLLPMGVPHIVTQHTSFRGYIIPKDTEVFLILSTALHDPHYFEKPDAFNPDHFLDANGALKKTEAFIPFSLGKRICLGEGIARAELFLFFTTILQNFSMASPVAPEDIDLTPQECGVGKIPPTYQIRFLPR
# Method in brief: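 Compounds were first screened in duplicate at 10 uM against recombinant enzyme, with the fluorescent product measured after 1 hour. Active compounds were retested over a concentration series. Loss of fluorescence versus acetonitrile control was scored as reduced enzyme activity.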
# E-selectin (Homo sapiens), sequence (P16581 whole entry, looked up): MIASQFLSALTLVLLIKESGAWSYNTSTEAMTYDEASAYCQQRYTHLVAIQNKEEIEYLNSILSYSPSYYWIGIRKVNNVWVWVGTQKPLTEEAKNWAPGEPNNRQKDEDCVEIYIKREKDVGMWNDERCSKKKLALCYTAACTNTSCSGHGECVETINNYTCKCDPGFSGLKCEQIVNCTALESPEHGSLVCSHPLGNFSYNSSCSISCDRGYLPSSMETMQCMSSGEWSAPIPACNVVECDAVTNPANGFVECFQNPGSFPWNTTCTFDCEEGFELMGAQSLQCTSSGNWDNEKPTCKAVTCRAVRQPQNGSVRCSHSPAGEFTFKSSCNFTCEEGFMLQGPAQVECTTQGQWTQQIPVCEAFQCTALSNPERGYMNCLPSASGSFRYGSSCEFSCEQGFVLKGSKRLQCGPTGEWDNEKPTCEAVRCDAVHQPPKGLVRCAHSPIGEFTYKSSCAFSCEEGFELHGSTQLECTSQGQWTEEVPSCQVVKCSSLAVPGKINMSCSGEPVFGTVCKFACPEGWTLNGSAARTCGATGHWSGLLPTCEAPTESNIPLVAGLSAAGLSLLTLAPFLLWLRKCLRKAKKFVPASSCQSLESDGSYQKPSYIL
# Tumor necrosis factor (Homo sapiens), sequence (P01375 whole entry, looked up): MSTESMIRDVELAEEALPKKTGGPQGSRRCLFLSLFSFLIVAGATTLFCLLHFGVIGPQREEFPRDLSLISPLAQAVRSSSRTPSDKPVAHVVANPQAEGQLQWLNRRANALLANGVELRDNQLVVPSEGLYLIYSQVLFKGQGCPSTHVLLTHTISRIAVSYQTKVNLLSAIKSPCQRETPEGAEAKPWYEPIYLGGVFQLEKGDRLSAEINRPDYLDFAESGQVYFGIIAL
smiles,measurement,setting,value
OCCC(F)(F)C(F)(F)C(F)(F)C(F)(F)C(F)(F)C(F)(F)C(F)(F)C(F)(F)F,AC50,[1],30.8 µM (active) and 21.8 µM (active)
same,outcome,[1],inactive
same,outcome,[2],inactive
same,AC50,[3],43.2 µM (active) and 5.95 µM (active)
same,outcome,[3],inactive
same,AC50,[4],45.6 µM (active)
same,outcome,[4],inactive
same,AC50,[5],47.6 µM (active)
same,outcome,[5],inactive
same,AC50,[6],24.3 µM (active) and 33.3 µM (active) and 18.8 µM (active)
same,AC50,"CD40, CD40 (gene 958)",29.1 µM (active) and 23.8 µM (active)
same,outcome,"CD40, CD40 (gene 958)",inactive
same,AC50,"CD69, CD69 (gene 969)",26 µM (active) and 38.3 µM (active)
same,outcome,"CD69, CD69 (gene 969)",inactive
same,AC50,[7],43 µM (active) and 23.1 µM (active)
same,outcome,[7],inactive
same,AC50,[8],39.2 µM (active) and 31.9 µM (active)
same,outcome,[8],inactive
same,AC50,[9],46.3 µM (active) and 43.8 µM (active)
same,outcome,[9],inactive
same,AC50,[10],41.5 µM (active) and 24.6 µM (active)
same,outcome,[10],inactive
same,AC50,[11],20 µM (active) and 14.1 µM (active) and 10.9 µM (active)
same,AC50,[12],17.2 µM (active) and 21.1 µM (active)
same,outcome,[12],inactive
FC(F)(I)C(F)(F)C(F)(F)C(F)(F)C(F)(F)C(F)(F)I,AC50,[1],36.5 µM (active) [middle of 5 runs]
same,AC50,[2],7.63 µM (active) and 7.34 µM (active) and 7.24 µM (active)
same,outcome,[2],inactive
same,AC50,[5],20.2 µM (active) [middle of 5 runs]
same,AC50,[9],54.9 µM (active) [middle of 5 runs]
same,AC50,[10],9.66 µM (active) and 45 µM (active) and 41.6 µM (active)
same,outcome,[10],inactive
same,AC50,[12],28.1 µM (active) [middle of 5 runs]
C#C[C@]1(O)CC[C@H]2[C@@H]3CCC4=CC(=O)CC[C@@H]4[C@H]3CC[C@@]21C,AC50,[1],8.06 µM (active)
same,AC50,[2],20 µM (active)
same,AC50,[3],6.38 µM (active)
same,outcome,[4],inactive
same,AC50,[5],4.11 µM (active)
same,AC50,[6],8.21 µM (active)
same,AC50,"CD40, CD40 (gene 958)",5.45 µM (active)
same,outcome,"CD69, CD69 (gene 969)",inactive
same,AC50,[7],5.76 µM (active)
same,outcome,[8],inactive
same,outcome,[9],inactive
same,outcome,[13],inactive
same,outcome,[10],inactive
same,outcome,[11],inactive
same,AC50,[12],7.46 µM (active)
CCCCCCCCOC(=O)CCCCCCCCC(=O)OCCCCCCCC,outcome,[1],inactive
same,outcome,[2],inactive
same,outcome,[3],inactive
same,outcome,[4],inactive
same,outcome,[5],inactive
same,outcome,[6],inactive
same,outcome,"CD38, CD38 (gene 952)",inactive
same,outcome,"CD40, CD40 (gene 958)",inactive
same,outcome,"CD69, CD69 (gene 969)",inactive
same,outcome,[7],inactive
same,outcome,[8],inactive
same,outcome,[9],inactive
same,outcome,[13],inactive
same,outcome,[10],inactive
same,outcome,[11],inactive
same,outcome,[12],inactive
CCCOc1sc(C(=O)N2CCC(c3cc(CN)ccc3F)CC2)c(C)c1Br,AC50,[1],9.2 µM (active)
same,AC50,[2],12.5 µM (active)
same,AC50,[3],10.7 µM (active)
same,AC50,[4],13.1 µM (active)
same,AC50,[5],13.4 µM (active)
same,AC50,[6],7.57 µM (active)
same,AC50,"CD38, CD38 (gene 952)",6.1 µM (active)
same,AC50,"CD40, CD40 (gene 958)",9.53 µM (active)
same,AC50,"CD69, CD69 (gene 969)",8.27 µM (active)
same,AC50,[7],8.39 µM (active)
same,AC50,[8],6.75 µM (active)
same,AC50,[9],11.9 µM (active)
same,AC50,[13],6.22 µM (active)
same,AC50,[10],7.78 µM (active)
same,AC50,[11],5.11 µM (active)
same,AC50,[12],6.68 µM (active)
same,outcome,[14],inactive
same,AC50,[15],8.64 µM (active)
ClC1=C(Cl)C(Cl)(Cl)C(Cl)=C1Cl,AC50,[1],12.3 µM (active)
same,AC50,[2],11.6 µM (active)
same,AC50,[3],9.94 µM (active)
same,AC50,[4],9.9 µM (active)
same,AC50,[5],18.4 µM (active)
same,AC50,[6],9.81 µM (active)
same,AC50,"CD38, CD38 (gene 952)",7.55 µM (active)
same,AC50,"CD40, CD40 (gene 958)",8.3 µM (active)
same,AC50,"CD69, CD69 (gene 969)",8.69 µM (active)
same,AC50,[7],10.6 µM (active)
same,AC50,[8],8.69 µM (active)
same,AC50,[9],13.8 µM (active)
same,AC50,[13],10.4 µM (active)
same,AC50,[10],10.4 µM (active)
same,AC50,[11],5.78 µM (active)
same,AC50,[12],9.48 µM (active)
CCCCCCCC(=O)O,outcome,[1],inactive
same,outcome,[2],inactive
same,outcome,[3],inactive
same,outcome,[4],inactive
same,outcome,[5],inactive
same,outcome,[6],inactive
same,outcome,"CD40, CD40 (gene 958)",inactive
same,outcome,"CD69, CD69 (gene 969)",inactive
same,outcome,[7],inactive
same,outcome,[8],inactive
same,outcome,[9],inactive
same,outcome,[13],inactive
same,outcome,[10],inactive
same,outcome,[11],inactive
same,outcome,[12],inactive
